LDHA block: LDHA (human) enzyme inhibition | AID 1347041 | 480,000 tested, 0.15% active | purified LDHA, NADH/diaphorase-resazurin fluorescence; active compounds read low | activity change, % (values are at about 110 or 230 µM); in the data active means activity change below about -30%; inconclusive means mostly about -25% to -30%
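Human LDH5 at 2 nM final in Tris HCl pH 7.4 with 0.06 mM NADH and 0.2 mM pyruvate, reacted 5 minutes at room temperature. Remaining NADH coupled via diaphorase/resazurin; resorufin fluorescence read at 0 and 20 minutes, normalized to enzyme-free and DMSO wells.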
KCNH2 WT inh: KCNH2 (human, wildtype) channel inhibition; Q12809; U2OS, BacMam KCNH2, thallium flux FluxOr; active compounds read low; activity change, % at 1.84 µM; 340,000 tested, 0.37% active; AID 720551;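 active means maximum activity change below -70%; inconclusive means maximum activity change between -70% and -50%; inactive means maximum activity change above -50%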
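U2OS cells were transduced with wild-type KCNH2 virus (2.03 x 10^8 / mL) for 4 h at room temperature, then cultured overnight at 37 C. Thallium flux was read with FluxOr dye. Rate constants were normalized to DMSO controls.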
ALOX12 inh: ALOX12 (human) lipoxygenase inhibition. purified 12hLO, xylenol orange hydroperoxide absorbance. Potency, µM (doses to about 108 µM), usual class: inhibitors. 580,000 tested, 1.1% active. AID 1671190; active means well fitted inhibition curve with a large enough effect; inconclusive means small, poorly fitted or top-dose-only effect, or another doubt; inactive means no such curve, though single readings can be large or run the other way
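Purified human 12hLO (150 nM final) in 25 mM Hepes, 0.01% Triton X-100, pH 7.0 was preincubated 15 min at room temperature with compound. Then 40 uM arachidonic acid was added, 30 min. Hydroperoxide was read by Fe-XO absorbance ratio 573/405 nm.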
KCNH2 3.1 inh: KCNH2 3.1 (human) potassium channel inhibition. AID 720553. 340,000 tested, 0.95% active. U2OS KCNH2 3.1, thallium flux FluxOr; active compounds read low. activity change, % (tested at about 1.8 µM);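 active means maximum activity change below -70%; inconclusive means maximum activity change from -70% to -50%; inactive means maximum activity change above -50%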;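 further: thallium influx rate constant from kinetic fluorescence after stimulation buffer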
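Kinetic fluorescence (2 min after stimulation buffer) measures Tl+ influx through KCNH2 3.1 expressed by viral transduction in U2OS cells; the rate constant is normalized against DMSO controls serving as positive and negative references.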
BCR signal inh: inhibitors of chronic active B-cell receptor signaling; ABC-DLBCL IkBa-CBG/CBR reporter, luminescence ratio, 4 h; 340,000 tested, 0.05% active; Potency, µM (highest dose often 46.1 µM), hits mostly inhibitors; active means well fitted inhibition curve with a large enough effect in the signal ratio, with a control signal flat, not every such curve was filed as active; inconclusive means small, poorly fitted or top-dose-only effect, or effect the other way, or a change in a side signal; the % refers to the signal ratio
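Compounds up to 46 uM were incubated four hours with TMD8 cells whose green CBG68 luciferase is fused to IkappaBalpha; red CBR luminescence normalised the signal, and concentration-effect curves were fitted to fusion, red and ratio data.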
ClpP mod: qHTS Assay for Activators of ClpP | purified B. subtilis ClpP, FRET peptide cleavage, 20 min | Potency, µM (top dose mostly 57.5 µM) | 340,000 tested, 1.9% active | ATP-dependent Clp protease proteolytic subunit (Bacillus subtilis (strain 168)), P80244; active means well fitted falling curve with a large enough effect; inconclusive means small, poorly fitted or top-dose-only effect; inactive means no such curve, though single readings can be large or run the other way; further: the source files actives as falling curves though it sought activators and does not explain the sign; nearly all actives have a fitted effect of over 65% in size
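FRET quenching reversal measured ClpP activation: 10 microg/mL B. subtilis ClpP at pH 8 with the FRET-FV decapeptide, read at 430 nm after 320 nm excitation. The 20-min minus 0-min signal was scaled between DMSO/no-enzyme wells and ADEP (5.8 microM final).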
A number is an active result; . = inactive; ? = inconclusive; / = not tested or not shown. Sampled rows, rich in hits. Any-hit rate of the full collection: about 3%.

SMILES	LDHA block	KCNH2 WT inh	ALOX12 inh	KCNH2 3.1 inh	BCR signal inh	ClpP mod
Cc1cc(C)c(C#N)c(N2CCCC2)n1	.	.	.	.	.	3.5µM
CN(C)c1ccc(C=Cc2ccnc3c(O)cccc23)cc1	.	.	11µM	.	/	.
CN(C)c1cccc(C(=O)OCCCC(=O)c2ccc(F)cc2)c1	.	.	?	-130	.	.
C=C(C)COc1ccc2c(C)c(CCC(=O)N3CCC(C(N)=O)CC3)c(=O)oc2c1	.	/	.	/	/	/
COc1cccc(C(=O)C(C#N)C(=O)Nc2ccccc2)c1 (stereo not given)	.	/	?	/	/	/
CCOc1ccc(NC(=O)c2ccc(F)c(S(=O)(=O)N3CCN(c4ccccn4)CC3)c2)cc1	.	.	.	-70.9	.	.
Cn1nnc(NC(=S)NC(=O)c2ccc3ccccc3c2)n1	.	.	11µM	.	/	.
COc1cccc(/C=C2\Oc3cc(OC(=O)C(C)(C)C)ccc3C2=O)c1OC	.	/	.	/	/	/
COc1ccc(C)cc1NC(=O)CSc1nnc2c3cc(-c4ccc(Cl)cc4)nn3ccn12	.	/	?	/	/	/
COc1cc2c(cc1NC(=O)COc1ccc3ccccc3c1)oc1ccccc12	.	.	.	.	.	3.2µM
CCN1CCN(C(=O)/C=C/c2ccc(C(C)C)cc2)CC1	.	.	.	.	/	/
CCOC(=O)c1c(NC(=O)C2=C(C)NC(=S)NC2c2ccccc2C(F)(F)F)sc(C)c1C (stereo not given)	.	.	25.1µM	.	?	?
CC(C)CSc1nc2c(c(=O)n(C)c(=O)n2C)n1CCCc1ccccc1	.	/	.	/	/	/
Cc1c(CC(=O)NCc2ccco2)c(=O)oc2c(C)c(O)ccc12	.	/	?	/	/	/
CCCNC(=O)CSc1nc(-c2cccs2)cc(C(F)(F)F)n1	.	.	.	.	.	.
Cc1[nH]nc2c1C(c1cccc(O)c1)C1=C(CC(C)(C)CC1=O)N2 (stereo not given)	.	.	.	.	?	28µM
O=C(Nc1ccc([N+](=O)[O-])cn1)c1cc(-c2cccc(Br)c2)nc2ccccc12	.	.	.	-80.7	.	.
CCCc1noc(-c2cn(C3CCN(C(=O)c4ccc(N(C)C)cc4)CC3)nn2)n1	/	/	.	/	/	/
O=C(NC(CC(=O)N1CCN(c2ccc([N+](=O)[O-])cc2)CC1)c1ccccc1)c1ccccc1Cl (stereo not given)	.	-117	.	-107	.	.
OCCCCNc1cccc2ccccc12	.	.	?	.	.	16µM
CN(C(=O)c1ccnc(-c2nnc3ccc(N4CCOCC4)nn23)c1)c1ccccc1	/	/	31.6µM	/	/	/
COc1ccc(Nc2cc3c(cn2)CN(CCc2ccccc2)CCN3)cc1	/	/	.	/	/	/
CC/C(=N\NC(=S)Nc1cc(C)ccc1C)c1ccc(OC(F)F)cc1	.	.	32µM	.	.	.
Cc1ccc(S(=O)(=O)N2CCC(C(=O)NNC(=O)c3ccccc3)CC2)cc1	.	.	.	-115	.	.
CCCNC(=O)CN1CCN(c2ncc(NC(=O)c3ccc(Cl)cc3)cc2C(=O)O)CC1	.	/	.	/	.	.
SMILES	LDHA block	KCNH2 WT inh	ALOX12 inh	KCNH2 3.1 inh	BCR signal inh	ClpP mod
COc1ccc(CCn2c(N)c(C(=O)NCc3ccco3)c3nc4ccccc4nc32)cc1OC	.	.	.	.	?	28µM
CCN1CCC(O)(/C=C/c2ccc(C(C)C)cc2)C(C(=O)/C=C/c2ccc(C(C)C)cc2)C1 (stereo not given)	.	.	1.8µM	.	/	.
N#Cc1cn(-c2ccccc2)nc1-c1cc2ccccc2oc1=O	.	.	.	.	?	32µM
COc1ccc(Cc2nc3ccc(C(=O)NCCc4ccncc4)cc3o2)cc1OC	.	.	.	.	?	.
CCCNC(=O)CN(C)C(=O)c1cc2ccccc2n1C	.	/	.	/	/	/
CCOc1ccc(N2CSC3=C(C#N)C(c4ccco4)CC(=O)N3C2)cc1 (stereo not given)	.	.	?	.	.	.
